Rows were chosen to be rich in hits. Some 2.8% of all compounds tested hit in one or more screens of this group.
TRPM1 prom inh – inhibitors of MITF-driven TRPM1 promoter in melanoma cells. actives 0.83% (n = 330,000). SK-MEL-5 TRPM1 promoter luciferase, 24 h. inhibition, % at 12.5 µM;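 active = mean inhibition across replicates of 60% or more, whatever share of single replicates reaches that level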
KKLEB cytotox – reduces viability of KKLEB cystic fibrosis airway cells | KKLEB CF airway cells viability, ATPlite luminescence, overnight; stronger effect = lower value; cells stimulated with P. aeruginosa culture filtrate | activity change (cytotoxicity), % at 5 µM | actives 0.36% (n = 360,000) | AID 602141;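 active = corrected activity change at or below -50% at 5 µM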
CF NFkB block – cystic fibrosis NF-kB activation inhibition; KKLEB NF-kB-GFP reporter, PAF-induced, GFP fluorescence overnight; inhibition, % at 5 µM; actives 0.86% (n = 360,000);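 active = at least 50% inhibition at 5 µM, scaled per plate between neutral and stimulator controls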;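 note: PAF is a Pseudomonas aeruginosa culture filtrate used as stimulus; plate controls were PAF-stimulated DMSO wells for no effect and unstimulated DMSO wells for full effect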
Shn3 inh set2 – Schnurri-3 reporter inhibition in Clone20 osteoblasts. Clone20 osteoblast Shn3 3'UTR firefly luciferase, 24 h. inhibition, % at 12.5 µM. actives 0.52% (n = 360,000). AID 588674;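 active = mean inhibition of at least 75% with every replicate also reaching 75%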;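 note: 0% = median of neutral control wells and 100% = pilot-screen positive control compound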
Peg3 promoter – inhibitors of Peg3 promoter; HeLa PEG-Prom luciferase reporter, luminescence, overnight; inhibition, % at 20 µM; actives 1.7% (n = 360,000); AID 588405;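 active = inhibition of at least 50% at 20 µM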
HIF-2a block – HIF-2a inhibition; 786-0 RCC cells HIF-2a reporter, luciferase luminescence, overnight; inhibition, % at 18.8 µM; actives 0.72% (n = 360,000);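 active = inhibition of the luminescence signal of 40% or more relative to plate controls, in a single-dose primary screen at 18.75 µM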
* = called active by the depositor; . = no result given.

SMILES | TRPM1 prom inh | KKLEB cytotox | CF NFkB block | Shn3 inh set2 | Peg3 promoter | HIF-2a block
O=[N+]([O-])c1ccc(N(CCO)CCO)c2c1no[n+]2[O-] | . | -44 | 0 | 52 | 99* | 51*
CN1CCN(c2ccc(S(C)(=O)=O)cc2[N+](=O)[O-])CC1 | -8 | -10 | 5 | -14 | 14 | 5
C[C@H]1CCC[C@H](O)CCCCCc2cc(O)cc(O)c2C(=O)O1 | -3 | 11 | 35 | -12 | 22 | 7
COC1C(O)C(C)OC(OC2CCC3(C)C(CCC4C3C(O)CC3(C)C(C5=CC(=O)OC5)CCC43O)C2)C1O (stereo not drawn) | 73* | -41 | 86* | -14 | 100* | 74*
CC1([N+](=O)[O-])COP(=O)(Nc2cccc(Br)c2)OC1 (stereo not drawn) | -2 | -7 | 48 | 11 | 4 | -5
Cc1nc2cc(OC(=O)N(C)Cc3cccc(-c4ccncc4)c3)ccc2s1 | . | . | . | . | . | -26
CC(O)C1C=CC=CC(=O)OC2CC3OC4C5OC5(C)C(O)CC4(COC(=O)C(O)C(C)CCO1)C2(C)C31CO1 (stereo not drawn) | 79* | -13 | 83* | 96* | 105* | 66*
COC(=O)c1ccc(NC(=O)CSc2nc3ccc(N4C(=O)C5C6C=CC(C6)C5C4=O)cc3s2)cc1 (stereo not drawn) | 62* | -1 | -7 | 21 | 105* | -93
Cc1ccccc1-[n+]1c(-c2ccccc2)cc(-c2ccccc2)cc1-c1ccccc1 | 90* | -6 | 37 | 30 | 37 | -7
C/C(=N\Nc1ccccc1)c1c(O)n(Cc2ccccc2)c(=O)[nH]c1=O | 6 | 2 | 3 | 15 | 26 | 15
CCCCCSc1cc(OC)c(CCN)cc1OC | 39 | 0 | -2 | 11 | -15 | -2
CCCOC(=O)c1ccc(-[n+]2c(-c3ccccc3)cc(-c3ccccc3)cc2-c2ccccc2)cc1 | 64* | -10 | 29 | 52 | 48 | -9
C=C1C(C)C2C(Cc3ccccc3)NC(=O)C23C(OC(C)=O)C=CC(C)(O)CC(C)CC=CC3C1O (stereo not drawn) | -1 | -67* | 53* | 37 | -16 | 10
CC(=O)OC1CC(OC2C(O)CC(OC3C(O)CC(OC4CCC5(C)C(CCC6C5CC(O)C5(C)C(C7=CC(=O)OC7)CCC65O)C4)OC3C)OC2C)OC(C)C1OC1OC(CO)C(O)C(O)C1O (stereo not drawn) | 70* | -48 | 86* | -16 | 95* | 87*
O=C1NCN(c2ccccc2)C12CCN(C(CCc1ccccc1)c1nnnn1Cc1ccccc1)CC2 (stereo not drawn) | . | -39 | 23 | 19 | 59* | -45
C[C@]12CCC3C(CC[C@H]4C[C@@H](O)CC[C@]34C)C1CC[C@@H]2OC(=O)[C@H](N)CCCCN (stereo partly drawn) | 28 | -11 | 17 | 36 | 87* | 17
CC(C)c1oc(=O)cc2c1[C@@H](O)[C@H]1OC(=O)[C@@]3(C)C[C@@H](O)[C@@H](O)[C@@]2(C)C13 (stereo partly drawn) | 64* | 2 | 18 | -15 | 91* | 39
COC(=O)C1=C(c2ccc(OCc3ccccc3)cc2)C[C@@H]2CC[C@H]1N2C(=O)NCc1cccc(OC)c1 | -2 | 0 | 17 | 35 | -6 | 7
CCCCCCCSc1cc(OC)c(CCN(C)C)cc1OC | -3 | -5 | 5 | -10 | 104* | 6
C=C1C(=O)O[C@@H]2C[C@@H](C)[C@@H]3C=CC(=O)[C@@]3(C)[C@@H](OC(=O)CC(=O)O[C@H]3[C@@H]4C(=C)C(=O)O[C@@H]4C[C@@H](C)[C@@H]4C=CC(=O)[C@]43C)[C@H]12 | 98* | -37 | 80* | 96* | 105* | 97*
COc1cc(C2c3cc4c(cc3CC3COC(=O)C32)OCO4)cc(OC)c1OC (stereo not drawn) | . | -23 | 41 | 18 | -14 | 7
O=C1C(=O)c2ccccc2-c2ccccc21 | 110* | 5 | 83* | 117* | 101* | 98*
O=P(Nc1ccccc1)(Nc1ccccc1)Oc1cccc(Cl)c1 | -4 | -10 | -2 | -5 | 38 | 25
COc1cc([N+](=O)[O-])c2nc(C)ccc2c1[N+](=O)[O-] | 10 | -22 | 26 | 14 | 7 | -10
COc1ccc(CNC(=O)CCC(=O)N2C[C@H]3C[C@H](C2)c2cccc(=O)n2C3)cc1 | . | 12 | -24 | 4 | 9 | 8
SMILES | TRPM1 prom inh | KKLEB cytotox | CF NFkB block | Shn3 inh set2 | Peg3 promoter | HIF-2a block
C[C@@H]([C@@H](O)c1ccccc1)N(C)C(=O)Cc1ccccc1 | 4 | 13 | -19 | 2 | 3 | 13
CNCC(O)c1cccc(OC(=O)c2ccccc2C)c1 (stereo not drawn) | -20 | 2 | 0 | -7 | 2 | 10
CC12CCC(O)CC1CCC1C2CCC2(C)C(C3=CC(=O)OC3)C(O)CC12O (stereo not drawn) | 28 | -49 | 71* | 38 | 94* | 16
COc1cc2cc(C(=O)N3CC(COS(C)(=O)=O)c4ccc(O)cc43)[nH]c2c(OC)c1OC (stereo not drawn) | 110* | -96* | 88* | 95* | 99* | 83*
C=C1[C@@H](C)[C@H]2[C@H](Cc3ccccc3)NC(=O)[C@]23OC(=O)/C=C/[C@H](O)CCC[C@@H](C)C/C=C/[C@H]3[C@@H]1O | 14 | -37 | 81* | 73 | 64* | -15
C=C(C)Cn1c(=O)n(CC2CS2)c2ccccc21 (stereo not drawn) | 10 | 5 | 1 | 13 | -1 | 26
Cc1nn(CCC#N)c2c1P(=S)(N1CCCC1)OC(c1ccc(F)cc1)=N2 (stereo not drawn) | -8 | -6 | 8 | -1 | 13 | 11
Cc1nc2c(=O)n(C)c(=O)nc-2n(C)n1 | 110* | -74* | 77* | 98* | 105* | 81*
C=CCn1c(=O)c(C=Nc2cccnc2Cl)c(O)n(CCCC)c1=O | 5 | -7 | 11 | 0 | 4 | 22
O=C1C(=O)c2cccc3cccc1c23 | 2 | -7 | 12 | -17 | 28 | 25
CCCCCn1c(=O)c(C(=O)Nc2cnccn2)c(O)c2ccccc21 | 66* | -9 | 10 | 82 | -13 | -17
CN(C)C1=NP(N(C)C)(N(C)C)=NC(c2ccccc2)=N1 | -4 | -12 | 0 | -2 | 11 | 18
CCCC(C)C(=O)NC1CCSC1=O (stereo not drawn) | 1 | -15 | 29 | -5 | 20 | 9
CCN1CCN(CC(c2ccccc2)c2ccccc2)CC1 | -3 | 19 | -17 | -4 | 16 | 11
COC(=O)C1=C(c2cccc(OC)c2OC)C[C@@H]2CC[C@H]1N2C(=O)NCC1CC1 | -2 | -1 | 1 | -5 | -18 | -27

Screening data as filed in PubChem.
